Screen size: about 320,000 compounds; about 2,100 (0.66%) were called active. Roughly 53% stayed inconclusive and do not appear here. Calls follow the shape of the dose curve; as a rule, active = well fitted inhibition curve with a large enough effect in the signal ratio, with a control signal flat (not every such curve was filed as active); inconclusive = small, poorly fitted or top-dose-only effect, or effect the other way, or a change in a side signal; inactive = flat fitted curve, though single readings scatter; the % refers to the signal ratio. The sample as a whole holds a higher share of actives than the screen did.
Potency is read from the fitted curve at half-maximal effect.

The nature of this experiment: qHTS Assay for Lipid Storage Modulators in Drosophila S3 Cells.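 As to cell number change: cells counted by Cell Tracker Red CMTPX staining in the red channel.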 The conditions noted are these: BODIPY lipid droplet fluorescence, 18-24 h, cells fed with added oleic acid; cell number change: measured here: cell count max response; series mostly up to 46.1 µM. A digest of the protocol: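 Drosophila S3 cells loaded with oleic acid (400 uM, as added) and compounds at several concentrations; lipid droplets imaged by 488-nm laser-scanning cytometry, 500–530 nm intensity and object ratio to cell channel. Percent activity normalized to 20 uM Triacsin C.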
In general terms: Quantitative high-throughput screening tests each substance at several concentrations.
In the case of `O=C(COc1ccc(Br)cc1)N1CCNC1=O`, the Potency entry is “inactive” and the cell number change is -1.77%.
Turning to `CCc1ccc(NC(=O)c2nc(S(=O)(=O)Cc3ccccc3)ncc2Cl)cc1`, the Potency was 1.16 µM (active) and the cell number change is -18.2%.
Taken in the same sequence, the figures for `O=c1[nH]ncc(N2CCN(Cc3ccccc3)CC2)c1Cl` were “inactive” and 12.7%.
Regarding `N#CC[C@H](Cc1ccccc1)N1CC[C@@H](NC(=O)OCc2ccccc2)CCC1=O`, the Potency result is “inactive” and the cell number change was 8.98%.
The corresponding values for `COc1ccc(N2CCN(CCCNC(=O)CN3C(=O)COc4ccccc43)CC2)cc1` are “inactive” and -22.1%.
On to `CCc1c(O)nc(SCC(=O)Nc2ccccc2OC)n(-c2ccccc2C)c1=O`, for which the Potency result was “inactive”.
For `CCCCCOC(=O)c1ccccc1C(=O)O`, the Potency entry was “inactive” and the cell number change is 16.1%.
In the case of `CCCN(CCC)S(=O)(=O)c1cc(CN2C(=O)c3cccnc3C2=O)ccc1OC`, the Potency entry was “inactive” and the cell number change came to 9.22%.
Taken in the same sequence, the figures for `CCN=C1SC(C(=O)Nc2cccc(C)c2)CC(=O)N1CC` (stereo unspecified) were “inactive” and -13.5%.
For `CCC(C)(C)NC(=O)CN(C(=O)c1snc(C(N)=O)c1N)c1ccc2c(c1)OCCO2`, the Potency entry was “inactive” and the cell number change stood at 19.8%.
Taken in the same sequence, the figures for `CCOC(=O)c1c(-n2cccc2)sc2c1CCCC2=O` were “inactive” and -2.93%.
Taken in the same sequence, the figures for `CN(Cc1c(F)cccc1Cl)S(=O)(=O)c1cccs1` were 5.8 µM (active) and -15.8%.
As to `Cc1ccc(NS(=O)(=O)c2ccc(C(=O)OCC(=O)Nc3cc(C)on3)cc2)cc1`, the Potency result is “inactive” and the cell number change is -18.1%.
Taken in the same sequence, the figures for `Cc1cc(Cl)ccc1NC(=S)NCCc1ccc(Cl)cc1` were 16.4 µM (active) and -20.6%.
Taken in the same sequence, the figures for `COc1ccc(S(=O)(=O)NNC(=O)C2COc3ccccc3O2)cc1[N+](=O)[O-]` (stereo unspecified) were “inactive” and 4.36%.
Taken in the same sequence, the figures for `C/C=C\C=C\C(=O)Nc1cccc(C2=NOC3(C2)C[C@H](C(N)=O)N(C(=O)c2ccccc2C(=O)c2ccccc2)C3)c1` (stereo partly specified) were “inactive” and 1.47%.
In the case of `CCOc1ccccc1C(=O)Nc1ccc(S(=O)(=O)Nc2nccc(C)n2)cc1`, the Potency entry was “inactive” and the cell number change was determined as -4.06%.
Taken in the same sequence, the figures for `COc1ccc(OC)c(NC(=O)c2cc(-c3ccc(C)cc3O)n[nH]2)c1` were “inactive” and 2.51%.
Taken in the same sequence, the figures for `Cn1ccs/c1=N\S(=O)(=O)c1ccc(C(C)(C)C)cc1` were 16.4 µM (active) and -15.3%.
In the case of `CC1CCC(N2CCN(c3ccc([N+](=O)[O-])cc3)CC2)CC1` (stereo unspecified), the Potency result was “inactive” and the cell number change is -15.6%.
Taken in the same sequence, the figures for `CC1CCCCC1NC(=O)CN1C(=O)NC(Cc2ccccc2)(Cc2ccccc2)C1=O` (stereo unspecified) were “inactive” and 27.7%.
The corresponding values for `Cc1ccccc1C(=O)NC1CCN(CC(=O)NCc2ccc(F)cc2)CC1` are “inactive” and 9.44%.
Taken in the same sequence, the figures for `COc1ccc(S(=O)(=O)NCC2CCCO2)cc1C(=O)O` (stereo unspecified) were “inactive” and 10.7%.
For the compound `COc1ccc(CCNC(=O)CN(C)S(=O)(=O)c2cccc3nsnc23)cc1OC`, the Potency result was “inactive” and the cell number change was 0.234%.
Regarding `Nc1nc2ccc(Oc3ccccc3)cc2s1`, the Potency entry was “inactive” and the cell number change came to -7.07%.
Consider `O=C(Cn1cc([N+](=O)[O-])cn1)Nc1nc2ccccc2s1`, for which the Potency entry was “inactive”.
The same measure, in the same setting: with `O=C(N=C1SC2CS(=O)(=O)CC2N1CCc1ccccc1)C1CCCCC1` (stereo unspecified) the entry was “inactive”.
`O=C(COc1ccccc1[N+](=O)[O-])N/N=C/C=C/c1ccco1`: the Potency result was “inactive” and the cell number change was -6.08%.
As for `CC(=O)c1cccc(NC(=O)N2CCN(S(C)(=O)=O)CC2)c1`, the Potency is 11.6 µM (active).
`OCCNCc1cc(Br)ccc1OCc1ccc(F)cc1`: the Potency entry was “inactive” and the cell number change was -0.637%.
Take `COc1cc(C(=O)NCCN2C(=O)S/C(=C\c3ccc(F)cc3)C2=O)ccc1OCC(=O)N1CCOCC1`: the Potency entry is “inactive” and the cell number change was 15.3%.
The corresponding values for `COc1ccc(N2CCN(C(=O)Cn3c(=O)c4cccn4c4cccnc43)CC2)cc1` are “inactive” and 25.5%.
Taken in the same sequence, the figures for `COc1ccccc1C(=O)Nc1ccc(Br)c2cccnc12` were 1.64 µM (active) and -27.2%.
The corresponding values for `Cc1ccc(N(CC(O)CN2CCCC2)S(=O)(=O)c2ccc(C)cc2)cc1` (stereo unspecified) are “inactive” and -13%.
Turning to `CCN1CCN(CC(O)COCCOc2ccc(Br)cc2)CC1` (stereo unspecified), the Potency entry is “inactive” and the cell number change was 4.7%.
The corresponding values for `Cc1nc2ccc(NC(=S)NC(C)C)cc2nc1C` are “inactive” and -1.16%.
In the case of `COc1ccc(C(=O)NC(=S)NNC(=O)c2ccco2)cc1`, the Potency result is “inactive” and the cell number change was -19.8%.
The corresponding values for `C=CCNC(=S)NNC(=O)c1ccc(Br)cc1` are “inactive” and -6.86%.
Taken in the same sequence, the figures for `CCC1CCCCN1C(=O)c1sc2nc(C)nc(N(CC)CC)c2c1C` (stereo unspecified) were “inactive” and 9.48%.
The corresponding values for `CC(=O)C1=NN(c2ccc(Cl)cc2)C(c2ccc3c(c2)OCO3)N(C(C)=O)N1C` (stereo unspecified) are “inactive” and 4.72%.
Turning to `CC1=CC2=NC(=O)/C(=C\c3ccc(-c4ccc(Cl)cc4)o3)C(=N)N2O1`, the Potency entry is “inactive” and the cell number change was 5.59%.
Taken in the same sequence, the figures for `COCc1nnc(NS(=O)(=O)c2ccc(F)cc2)s1` were “inactive” and -4.6%.
The corresponding values for `O=C(c1ccc(OC2CCN(CCc3ccccc3)CC2)cc1)N1CCCC(CO)C1` (stereo unspecified) are “inactive” and 4.02%.
On to `Cc1ccc(C)c(NC(=O)c2cc[n+](C)cc2)c1`, for which the Potency entry was “inactive” and the cell number change stood at -24.7%.
The corresponding values for `O=[N+]([O-])c1ccccc1/C=N/N1CCN(Cc2ccccc2)CC1` are 1.3 µM (active) and -5.28%.
The corresponding values for `COC(c1ccccc1)c1nnc(CCC(=O)N2CCCCCCC2)o1` (stereo unspecified) are “inactive” and 7.76%.
As to `COc1ccc(NC(=O)NC2CCCCCCC2)c(OC)c1`, the Potency result was “inactive” and the cell number change is -0.578%.
For the compound `COc1ccccc1-c1nc(S(=O)(=O)c2ccccc2)c(N2CCOCC2)o1`, the Potency result is “inactive” and the cell number change amounted to 5.82%.
Taken in the same sequence, the figures for `Cc1cccc(N2CC(C(=O)Nc3nnc(SCc4cccnc4)s3)CC2=O)c1` (stereo unspecified) were “inactive” and 0.463%.
The corresponding values for `O=C(O)c1ccc(S(=O)(=O)/N=C2\C=C(Nc3ccccc3F)C(=O)c3ccccc32)cc1` are 6.51 µM (active) and 2.14%.
Turning to `O=C(CCCN1C(=O)/C(=C/c2cccs2)SC1=S)NNC(=O)c1ccncc1`, the Potency entry was “inactive” and the cell number change was determined as 21%.
The corresponding values for `O=C(CN1CCN(S(=O)(=O)c2ccccc2)CC1)Nc1ccnn1C1CCCC1` are “inactive” and -2.45%.
For the compound `Cc1ccc(-c2nc(C#N)c(NCCN3CCCCC3)o2)cc1`, the Potency result was “inactive” and the cell number change is 1.25%.
For `CCC(C)COC(c1ccccc1)(c1ccccc1)C(Oc1nc(C)cc(C)n1)C(=O)O` (stereo unspecified), the Potency entry is “inactive”.
Consider `CCc1ccc(NC(=O)CSc2nc3ccccc3nc2N2CCCCC2)cc1`, for which the Potency was 13 µM (active) and the cell number change is 25.4%.
Taken in the same sequence, the figures for `O=C(/C=C/c1cccc([N+](=O)[O-])c1)c1ccco1` were 4.11 µM (active) and -29.8%.
Taken in the same sequence, the figures for `CN(/N=C/c1cc(Cl)ccc1O)C1=NS(=O)(=O)c2ccccc21` were 3.66 µM (active) and 12.6%.
For `COc1ccc2c(c1)c(CC(=O)Nc1cccc(S(N)(=O)=O)c1)c(C)n2C(=O)c1ccc(Cl)cc1`, the Potency entry was “inactive” and the cell number change turned out to be -13.5%.

Source of the values: PubChem BioAssay AID2685 (National Center for Advancing Translational Sciences (NCATS), 2010).
